# Records with an inconclusive call do not appear. Where a call stands in place of a potency, no number is given. Activity calls are given as the source filed them. Calls follow the shape of the dose curve; as a rule, active = well fitted inhibition curve with a large enough effect; inconclusive = small, poorly fitted or top-dose-only effect; inactive = flat fitted curve, though single readings scatter.
# Columns and labels:
# Test in all cases: qHTS profiling for inhibitors of Plasmodium falciparum proliferation (AID 504749); also: nearly all actives have a fitted effect of over 60% in size
# Details in all cases: P. falciparum in erythrocytes, SYBR Green DNA, 72 h; series mostly up to 28.7 µM
# DIV17 = test system: DIV17
# How it was run: (§1)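 Readout was DNA-dye fluorescence from lysed cultures, ex 485/em 535 nm. Parasitized red cells had grown 72 h with compound; data scaled between 0.29 uM artemisinin and DMSO wells and corrected using vehicle-only plates.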
# DIV30 = test system: DIV30
# How it was run: as §1
# Dd2 = test system: Dd2
# How it was run: as §1
# ECU = test system: ECU
# How it was run: as §1
# FAB9 = test system: FAB9
# How it was run: as §1
# GB4 = test system: GB4
# How it was run: as §1
# HB3 = test system: HB3
# How it was run: as §1
# ICS = test system: ICS
# How it was run: as §1
# JCK = test system: JCK
# How it was run: as §1
# N140 = test system: N140
# How it was run: as §1
# PAD = test system: PAD
# How it was run: as §1
# PC15 = test system: PC15
# How it was run: as §1
# PC26 = test system: PC26
# How it was run: as §1
# PC49 = test system: PC49
# How it was run: as §1
# SC27B = test system: SC27B
# How it was run: as §1
# TAB113 = test system: TAB113
# How it was run: as §1
# TAB165 = test system: TAB165
# How it was run: as §1
# P93_24 = test system: P93_24
# How it was run: as §1
# P94_40 = test system: P94_40
# How it was run: as §1
# TAB109 = test system: TAB109
# How it was run: as §1
# Potency is read from the fitted curve at half-maximal effect.
Compound,Potency (DIV17),Potency (DIV30),Potency (Dd2),Potency (ECU),Potency (FAB9),Potency (GB4),Potency (HB3),Potency (ICS),Potency (JCK),Potency (N140),Potency (PAD),Potency (PC15),Potency (PC26),Potency (PC49),Potency (SC27B),Potency (TAB113),Potency (TAB165),Potency (P93_24),Potency (P94_40),Potency (TAB109)
Cc1c(C)c2c(c(C)c1O)CC[C@@](C)(CCC[C@@H](C)CCC[C@@H](C)CCCC(C)C)O2,inactive,inactive,inactive,inactive,inactive,inactive,inactive,inactive,inactive,inactive,inactive,inactive,inactive,inactive,inactive,inactive,inactive,–,–,–
CC1(C)S[C@@H]2[C@H](NC(=O)[C@@H](NC(=O)N3CCNC3=O)c3ccccc3)C(=O)N2[C@H]1C(=O)O,inactive,inactive,inactive,inactive,inactive,inactive,inactive,inactive,inactive,inactive,inactive,inactive,inactive,inactive,inactive,inactive,inactive,inactive,inactive,inactive
CCCCCCCCCCCC[n+]1ccc2ccccc2c1,0.953 µM (active),1.35 µM (active),0.562 µM (active),1.26 µM (active),1.58 µM (active),0.338 µM (active),2.51 µM (active),0.447 µM (active),12.6 µM (active),0.708 µM (active),2 µM (active),2.24 µM (active),0.953 µM (active),–,1.41 µM (active),1 µM (active),0.891 µM (active),0.631 µM (active),0.891 µM (active),0.631 µM (active)
Nc1c(Br)cc(Br)cc1CNC1CCC(O)CC1 (stereo not given),inactive,inactive,inactive,inactive,inactive,–,inactive,–,inactive,inactive,inactive,inactive,inactive,inactive,inactive,inactive,inactive,inactive,inactive,inactive
CC(C)=O,inactive,inactive,inactive,inactive,inactive,inactive,inactive,inactive,inactive,inactive,inactive,inactive,inactive,inactive,inactive,inactive,inactive,inactive,–,inactive
CCCCCCCCCCCCCC[n+]1ccc(C)cc1,1.9 µM (active),4.78 µM (active),2.82 µM (active),3.16 µM (active),12.6 µM (active),1.2 µM (active),3.55 µM (active),1.58 µM (active),–,7.08 µM (active),3.55 µM (active),4.47 µM (active),4.78 µM (active),–,3.98 µM (active),3.98 µM (active),3.98 µM (active),3.55 µM (active),4.47 µM (active),2.24 µM (active)
CC(C)N=c1cc2n(-c3ccc(Cl)cc3)c3ccccc3nc-2cc1Nc1ccc(Cl)cc1,inactive,inactive,inactive,inactive,inactive,inactive,inactive,3.16 µM (active),inactive,inactive,inactive,–,inactive,inactive,inactive,inactive,inactive,inactive,–,inactive
CO[C@H]1C[C@@H]2CC[C@@H](C)[C@@](O)(O2)C(=O)C(=O)N2CCCC[C@H]2C(=O)O[C@H]([C@H](C)C[C@@H]2CC[C@@H](OCCO)[C@H](OC)C2)CC(=O)[C@H](C)/C=C(\C)[C@@H](O)[C@@H](OC)C(=O)[C@H](C)C[C@H](C)/C=C/C=C/C=C/1C,1.69 µM (active),1.51 µM (active),0.891 µM (active),1.78 µM (active),–,1.69 µM (active),2 µM (active),0.501 µM (active),10 µM (active),1 µM (active),1.41 µM (active),3.16 µM (active),2.13 µM (active),5.01 µM (active),1.41 µM (active),1.12 µM (active),1.12 µM (active),1.41 µM (active),2 µM (active),1.78 µM (active)
CCCCCCC(O)C/C=C/CCCCCCCC(=O)O (stereo not given),inactive,inactive,inactive,inactive,inactive,inactive,inactive,inactive,inactive,inactive,inactive,inactive,inactive,inactive,inactive,inactive,inactive,inactive,inactive,–
CC(C(=O)O)c1ccc(N2Cc3ccccc3C2=O)cc1 (stereo not given),inactive,inactive,inactive,inactive,inactive,inactive,inactive,inactive,inactive,inactive,inactive,inactive,inactive,inactive,inactive,inactive,inactive,inactive,inactive,inactive
O=S(=O)(O)O,inactive,inactive,inactive,inactive,inactive,inactive,inactive,inactive,inactive,inactive,inactive,inactive,inactive,–,inactive,inactive,inactive,inactive,inactive,inactive
C[C@]12CCC(=O)C=C1CC[C@@H]1[C@@H]2[C@@H](O)C[C@@]2(C)[C@H]1CC[C@]2(O)C(=O)COP(=O)(O)O,inactive,inactive,inactive,inactive,inactive,inactive,inactive,inactive,inactive,inactive,inactive,inactive,inactive,inactive,inactive,inactive,inactive,–,inactive,inactive
C=CCSSSCC=C,inactive,inactive,inactive,inactive,inactive,inactive,inactive,inactive,inactive,inactive,inactive,inactive,inactive,inactive,inactive,inactive,inactive,–,inactive,inactive
CCCCCCCCCCCCCCCC(=O)OCC(COC(=O)CCCCCCCCCCCCCCC)OC(=O)CCCCCCCCCCCCCCC,inactive,inactive,inactive,inactive,inactive,inactive,inactive,inactive,inactive,inactive,inactive,inactive,inactive,inactive,inactive,inactive,inactive,inactive,inactive,–
Nc1c(N=Nc2ccc(-c3ccc(N=Nc4cc(S(=O)(=O)O)c5ccccc5c4N)cc3)cc2)cc(S(=O)(=O)O)c2ccccc12,inactive,inactive,inactive,inactive,inactive,inactive,inactive,inactive,–,inactive,inactive,inactive,inactive,inactive,inactive,inactive,inactive,inactive,inactive,inactive
C#C[C@]1(O)CC[C@H]2[C@@H]3CCC4=CCCC[C@@H]4[C@H]3C(=C)C[C@@]21CC,inactive,inactive,inactive,–,inactive,inactive,inactive,10 µM (active),inactive,–,–,inactive,inactive,–,–,–,–,–,–,–
COC(=O)C1=C(C#N)NC(C)=C(C(=O)OC(C)C)C1c1cccc([N+](=O)[O-])c1 (stereo not given),13.5 µM (active),10.7 µM (active),12.6 µM (active),10 µM (active),–,–,10 µM (active),7.94 µM (active),–,7.94 µM (active),10 µM (active),10 µM (active),13.5 µM (active),12.6 µM (active),8.91 µM (active),–,10 µM (active),12.6 µM (active),–,8.91 µM (active)
O=C(COc1ccc(Cl)cc1)OCCNC12CC3CC(CC(C3)C1)C2,inactive,–,inactive,inactive,inactive,–,inactive,inactive,inactive,inactive,inactive,inactive,inactive,inactive,inactive,inactive,inactive,inactive,inactive,inactive
O=C(Nc1ccc(Br)cc1)c1cc(Br)c(Br)s1,–,–,–,–,inactive,–,–,–,–,–,–,inactive,–,inactive,–,–,–,–,–,–
COc1cc(-c2ccc(-[n+]3nc(-c4ccccc4)nn3-c3ccc([N+](=O)[O-])cc3)c(OC)c2)ccc1-[n+]1nc(-c2ccccc2)nn1-c1ccc([N+](=O)[O-])cc1,15.1 µM (active),12 µM (active),–,12.6 µM (active),–,12 µM (active),–,8.91 µM (active),–,–,–,–,15.1 µM (active),–,–,–,–,–,10 µM (active),–
CCOC(=O)C1=CC2(CC)CCCN3CCc4c(n1c1ccccc41)C32 (stereo not given),–,–,12.6 µM (active),11.2 µM (active),7.94 µM (active),–,12.6 µM (active),10 µM (active),–,8.91 µM (active),11.2 µM (active),11.2 µM (active),–,–,10 µM (active),11.2 µM (active),7.94 µM (active),7.94 µM (active),12.6 µM (active),7.94 µM (active)
C=C1C(=CC=C2CCC[C@@]3(C)[C@@H]2CC[C@H]3[C@H](C)CCCC(C)C)C[C@@H](O)C[C@@H]1O,–,inactive,10 µM (active),10 µM (active),inactive,inactive,12.6 µM (active),12.6 µM (active),inactive,14.1 µM (active),–,–,inactive,–,–,–,–,–,–,–
CC[C@@]1(O)C(=O)OCc2c1cc1n(c2=O)Cc2cc3c([N+](=O)[O-])cccc3nc2-1,–,–,8.91 µM (active),7.94 µM (active),–,6.75 µM (active),–,5.01 µM (active),–,8.91 µM (active),–,–,–,–,5.62 µM (active),5.62 µM (active),3.98 µM (active),7.94 µM (active),5.01 µM (active),3.98 µM (active)
CCCCC(=O)O[C@]1(C(=O)CO)[C@H](C)C[C@H]2[C@@H]3CCC4=CC(=O)C=C[C@]4(C)[C@@]3(F)[C@@H](O)C[C@@]21C,–,–,inactive,–,inactive,–,inactive,–,inactive,–,–,–,–,inactive,inactive,inactive,–,–,inactive,–
Cc1ccccc1OCC(O)CNCCOc1ccc(C(N)=O)cc1 (stereo not given),–,inactive,inactive,inactive,inactive,–,inactive,inactive,inactive,inactive,inactive,inactive,inactive,inactive,inactive,inactive,inactive,inactive,inactive,inactive
CCOc1ccc(N=Nc2ccc(N)cc2N)cc1,–,inactive,inactive,–,inactive,–,inactive,–,inactive,inactive,–,inactive,inactive,inactive,–,–,–,–,–,inactive
O=C1CSC2(CCN(CCCN3c4ccccc4Sc4ccc(Cl)cc43)CC2)N1,15.1 µM (active),15.1 µM (active),–,–,inactive,16.9 µM (active),–,12.6 µM (active),inactive,–,–,–,–,–,–,–,–,8.91 µM (active),–,–
O=S(=O)(O)c1cc(O)c2c(N=Nc3ccc(Nc4ccccc4)c4c(S(=O)(=O)O)cccc34)cc(S(=O)(=O)O)cc2c1,–,inactive,–,inactive,inactive,inactive,inactive,–,inactive,–,inactive,–,–,–,inactive,–,–,–,–,–
O=C(O)c1cc(O)c2c(c1)[O][Bi][O]2,–,inactive,inactive,inactive,inactive,inactive,inactive,inactive,inactive,inactive,inactive,inactive,inactive,inactive,inactive,inactive,inactive,inactive,inactive,inactive
